# Shown are actives, neighbours in structure and some others; about 2.2% of the full set was active somewhere.
# TrxR1 inh-1 = rat TrxR1 inhibition | AID 588453 | O89049 | recombinant rTrxR1, NADPH fluorescence consumption, selenite substrate | Potency, µM (doses to about 114 µM), for the others: at the top dose activity change, negative = inhibition, usual class: inhibitors | actives 1% (n = 390,000); further: potency means the concentration at half of the fitted maximal effect; on the % scale 0 is the no-effect control and ±100 the full control effect; nearly all actives have a fitted effect of over 65% in size
#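 Rat TrxR1 (90 nM in the dispensed reagent) was pre-reduced with 400 uM NADPH for 5 min at room temperature, then incubated with compound for 15 min. After 400 uM selenite was added, NADPH fluorescence (Ex 340/Em 450 nm) was followed for 8 min.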
# Giardia killer = kills Giardia lamblia. Giardia lamblia trophozoite viability. activity change, % at 7.66 µM, hits read low. actives 0.15% (n = 340,000). AID 540267; in the data active means activity change below about -80%; inconclusive means between about -30% and that limit;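 further: parasites exposed to compound for two days anaerobically before the ATP read; on the % scale 0 is the no-effect control and ±100 the full control effect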
#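 Giardia trophozoites, 100 cells per well, were exposed to compounds for 48 hrs at 37 deg C under anaerobic conditions; viability was then read as ATP content by bioluminescence after 15-30 min at room temperature.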
# mIDH1 inhibitor = inhibitors of human mutant IDH1 R132H; Potency, µM (highest dose often 76.6 µM), for the others: at the top dose activity change, negative = inhibition, usual class: inhibitors; actives 0.093% (n = 390,000); O75874; AID 602179; IDH1-R132H enzyme, NADPH consumption, diaphorase/resazurin fluorescence; further: potency means the concentration at half of the fitted maximal effect; on the % scale 0 is the no-effect control and ±100 the full control effect; nearly all actives have a fitted effect of over 65% in size
# Target sequence (O75874 whole entry R132H, stated change not applied): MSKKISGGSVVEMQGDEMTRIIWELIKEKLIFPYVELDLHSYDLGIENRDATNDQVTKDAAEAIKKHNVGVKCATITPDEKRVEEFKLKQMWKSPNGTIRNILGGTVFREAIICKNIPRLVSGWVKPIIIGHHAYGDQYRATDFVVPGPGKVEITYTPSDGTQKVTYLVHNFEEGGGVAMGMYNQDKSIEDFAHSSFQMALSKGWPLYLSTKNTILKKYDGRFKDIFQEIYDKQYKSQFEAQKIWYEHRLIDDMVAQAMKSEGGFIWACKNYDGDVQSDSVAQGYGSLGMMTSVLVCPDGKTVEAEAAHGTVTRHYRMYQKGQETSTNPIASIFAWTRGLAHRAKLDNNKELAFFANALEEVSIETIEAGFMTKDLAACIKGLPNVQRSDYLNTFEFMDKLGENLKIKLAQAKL
#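 IDH1-R132H (0.5 ug/mL dispensed) in pH 7.5 Tris buffer was preincubated 30 min with compound, then given a substrate mix of 0.016 mM NADPH and 2 mM alpha-KG for 80 min at room temperature; remaining NADPH was read by diaphorase/resazurin fluorescence.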
# BRCA1 expr act = increases BRCA1 expression; MCF7-BRCA1-FFLuc reporter, luminescence, 48 h; response scale: scaled: vehicle 0%, 10 µM genistein 100%; Potency, µM (series often up to 46.1 µM), inactives show at the highest dose activation, hits mostly activators; actives 1.1% (n = 380,000); AID 624202; further: potency means the concentration at half of the fitted maximal effect; nearly all actives have a fitted effect of over 80% in size
#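 Compounds are tested at multiple concentrations on MCF7 BRCA1-luciferase reporter cells seeded at 2000 per well; after 48 h, a single luminescence end-point is taken and curves fitted to the normalized data.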
# TrxR1 substrate = substrates of rat thioredoxin reductase 1; actives 0.01% (n = 390,000); purified TrxR1 substrate turnover, NADPH consumption readout; Potency, µM (titrated, usually from 114 µM), without a hit: top-dose activity change, negative = substrate turnover; O89049; AID 588456; further: potency means the concentration at half of the fitted maximal effect; on the % scale 0 is the no-effect control and ±100 the full control effect; nearly all actives have a fitted effect of over 50% in size
#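 Rat TrxR1, dispensed at 90 nM, was prereduced with 400 uM NADPH (final) for 5 min at ~22 deg C, then incubated with compound 15 min before 400 uM selenite. A first-read NADPH fluorescence drop versus no-compound background flagged substrates.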
# IL-2 act = IL-2 activation; IL-2 activation reporter assay, cell-based qHTS; stimulated with anti-CD3/CD4/CD28 beads; in transgenic mouse T cells; activation, % (series mostly up to about 46 µM); actives 0.065% (n = 360,000); AID 652025; in the data active means activation above about 50%; inconclusive means mostly about 30% to 49%; further: 0% is about no effect
#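 Screening format: compound pinned onto unstimulated transgenic mouse T cells, 60 min incubation, then anti-CD3/anti-CD4/anti-CD28 bead stimulation for 18 hours at 37 degrees C, followed by EGFP and DsRed detection.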
# TRb SRC2 Alpha = confirmation of human TRb-SRC2 interaction inhibitors | shares compounds with TrxR1 inh-1 | AlphaScreen TRb LBD-SRC2 peptide binding, luminescence | Potency, µM | actives 50% (n = 30) | AID 2444; calls by dose curve
# HepG2 tox = HepG2 cytotoxicity, 72 h ATP readout; HepG2 viability, ATP luminescence (CellTiter-Glo), 72 h; AID 2447; shares compounds with TrxR1 inh-1; Potency, µM; actives 50% (n = 40); calls by dose curve
# AR SRC2 FP = disrupts human androgen receptor binding to SRC2 peptide; shares compounds with TrxR1 inh-1; AR-LBD Tx-SRC2-3 fluorescence polarization, 3 h; calls only; 25 tested, under 10 active; call rule not given here
# PPARg-DRIP2 inh = disrupts human PPARgamma binding to DRIP-2 peptide; shares compounds with TrxR1 inh-1; PPARg LBD / Texas Red DRIP-2 peptide, fluorescence polarization, 3 h; Potency, µM; 25 tested, under 10 active; AID 2449; calls by dose curve
# VDR-SRC2 FP sel = VDR-SRC2 (human) interaction inhibition, selectivity; Potency, µM; 25 tested, under 10 active; shares compounds with TrxR1 inh-1; AID 2455; VDR LBD/SRC2-3 peptide, fluorescence polarization, 3 h; calls by dose curve
# GR counterassay = inhibits human glutathione reductase in TrxR1 counterassay. purified GR, DTNB reduction absorbance 405 nm kinetic. activity change, negative = inhibition, % at 57.1 µM. AID 652020. 55 tested, under 10 active. shares compounds with TrxR1 inh-1
# TrxR1 inh-2 = blocks rat thioredoxin reductase 1 in hit validation; shares compounds with TrxR1 inh-1; recombinant TrxR1, NADPH fluorescence consumption, selenite substrate; Potency, µM, usual class: inhibitors; actives 50% (n = 55); AID 652023
# TrxR1 insulin = TrxR1 inhibitors: insulin reduction mechanism-of-action test | TrxR1 Trx-coupled insulin reduction, NADPH absorbance 340 nm | actives 20% (n = 55) | shares compounds with TrxR1 inh-1 | Potency, µM | AID 652037;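 active means compounds with a measured potency under 100 micromolar; inconclusive means filed, but no rule given; inactive means potency at or above that, or unmeasurable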
# TrxR1 inh-3 = rat thioredoxin reductase 1 inhibition, DTNB assay; shares compounds with TrxR1 inh-1; purified TrxR1, DTNB reduction, A412; Potency, µM; actives 90% (n = 55);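 active means a half-inhibiting concentration could be measured and was below 100 µM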
# The depositor's hits bear a star; i = inactive; ? = inconclusive; · = no result shown; [ ] = dose if it differs, or a comment. Unless noted, the call rests on the fitted dose curve; in most records, active means well fitted curve in the direction sought with a large enough effect; inconclusive means small, poorly fitted or top-dose-only effect, or another doubt; inactive means no such curve, though single readings can be large; an effect the other way counts as inactive or inconclusive.
SMILES,TrxR1 inh-1,Giardia killer,mIDH1 inhibitor,BRCA1 expr act,TrxR1 substrate,IL-2 act,GR counterassay,TrxR1 inh-2,TrxR1 insulin,TrxR1 inh-3,others
O=C(c1ccccc1)[C@@H]1[C@@H]2C(=O)N(c3ccc(F)cc3)C(=O)[C@@H]2C2CCCN21 (some centres not stated),50µM*,-17,-5%,-71%,-3%,0,3,?,i,7.4µM*,
COc1cc(OC)c(/C=C/c2cc3ccccc3c[n+]2C)c(OC)c1,-23%,·,·,-42%,-15%,·,·,·,·,·,
COc1ccc(N(C(=O)c2ccncc2)S(=O)(=O)c2cccc([N+](=O)[O-])c2)cc1,50µM*,-2,-4%,6%,-3%,-1,-7,9.5*,i,9.2µM*,
O=C(N/N=C/c1c(Cl)cccc1Cl)c1ccc(F)cc1,25%,3,0%,-11%,7%,-2,·,·,·,·,
O=S(=O)(c1ccc2c(c1)OCCO2)N1CCN(CCc2ccccc2)CC1,16%,-14,·,13%,1%,·,·,·,·,·,
Cn1cncc1C#Cc1c(C=O)n(C)c2ccccc12,9%[57.1 µM],-20,-22%,-50%,14%[57.1 µM],0,·,·,·,·,
O=C(COC(=O)c1cc([N+](=O)[O-])ccc1F)NC1C2CC3CC(C2)CC1C3 (configuration not stated),·,·,·,·,·,·,·,·,·,·,TRb SRC2 Alpha=i;HepG2 tox=i;AR SRC2 FP=i;PPARg-DRIP2 inh=i;VDR-SRC2 FP sel=i
COc1cc(C(c2nnnn2C2CCCC2)N2CCc3ccccc3C2)ccc1O (configuration not stated),2µM*,-13,-2%,-14%,7%[57.1 µM],-3,-3,2.1*,i,0.71µM*,
Cc1cnc2c(C)cccc2c1C,8%,·,·,·,7%,·,·,·,·,·,
CCOc1cc(CNc2ccc(N3CCCC3)cc2)cc(Cl)c1OC,3.5µM*,-3,19%,-92%,-13%,0,-6,?,i,8µM*,
NCCCN(Cc1ccc(Cl)c(Cl)c1)c1ccccn1,-5%,4,·,-54%,8%,·,·,·,·,·,
Cc1ccccc1NC(=S)NC(=O)CCc1ccccc1,13µM*,8,3%,12%,2%,3,1,3*,i,36µM*,
CCCOc1cccc(C(=O)NC(=S)Nc2ccc(N3CCN(C)CC3)cc2)c1,79µM*,-17,-1%,1%,-5%,-5,-11,5.3*,i,i,
Cc1ccc(-c2cn3nc(N4CCCC(C(=O)NCc5ccc(F)cc5)C4)sc3n2)cc1 (configuration not stated),9%,·,17%,·,-9%,·,·,·,·,·,
CCOC(=O)c1c(C)oc2c1c(CN1CCN(C(=O)OCC)CC1)c(O)c1ccccc12,1.6µM*,-12,8%,26%,4%,-3,-23,?,i,0.33µM*,
Cc1c(NC2=C(Cl)C(=O)N(c3ccccc3)C2=O)c(=O)n(-c2ccccc2)n1C,3.2µM*,-3,9%,5%,1%,0,-18,2.7*,i,i,
Oc1cc2c(cc1CN1CCN(c3ncccn3)CC1)OCO2,25µM*,-8,13%,-3%,0%,-4,-16,?,i,i,
CCCn1c(N)c(C(c2ccc(OC)cc2)N2CCN(c3ccccc3)CC2)c(=O)[nH]c1=O (configuration not stated),10µM*,9,1%,-13%,8%[57.1 µM],0,1,?,i,0.17µM*,
Cc1c(Cl)cccc1N1C(N)=C(C#N)C(c2cc(CN3CCOCC3)cs2)C2=C1CCCC2=O (configuration not stated),-8%,·,-14%,·,2%,·,·,·,·,·,
CCOC(=O)c1ccc(N2C(=O)c3n[nH]c(-c4ccco4)c3C2c2cccc(F)c2)cc1 (configuration not stated),7%,·,-19%,-79%,-8%,·,·,·,·,·,
COc1ccc(-c2cc3ccc(OCC(C)=O)cc3oc2=O)cc1,35%,9,-14%,?,62%,-2,·,·,·,·,
O=C(NNc1ccc(F)cc1F)c1cccs1,-18%,-1,·,9%,-1%,·,·,·,·,·,
CC(C)(C)n1ncc2c(=O)n(Cc3cccc(-c4cccs4)c3)cnc21,18%,·,·,·,-5%,·,·,·,·,·,
COC(=O)c1ccc(C2c3c(oc4ccccc4c3=O)C(=O)N2CCCN2CCOCC2)cc1 (configuration not stated),10µM*,-20,8%,-18%,7%[57.1 µM],-2,-8,?,i,1.2µM*,
COc1ccccc1OCC(=O)NCC(c1ccc(Cl)cc1)N1CCOCC1 (configuration not stated),23%,·,-13%,·,1%,·,·,·,·,·,
